# In the supplement of paper PMC8728848:
# Shown is part of a subset that was picked to be rich in the strongest signals.
# B1: PkBDPgamma (Plasmodium knowlesi) (protein)
# chain: SAINQIFLQNNVMDKCNDKRKRGERDWDCPTEKDVCIPDRRYQLCMMEITNLVDTDTHFHSDIIFRKSYSRRRLIYDVGGRGDLLLKKYNNVYSEDLCKDIKWSLQDFGDIIMGTDMEGIGYSLVVQNNLRSIFGTGTSAELDRKKWWNDHKKDIWKAMILSVKEKNRYSAWNCKEDVQIKVEPQIYRWIREWGRDYMSEFREQRRKLNEKCEDKLYYSTMLICTLPPCNNACKSYDEWITGKKKQWDVLSTKFSSVKKAQKIETENIARAYDILKQELNGFNEVTFENEINKRDKLYNYFCVCIVQEARKNTQENVKNVGSGVESKAPSSNPINEAVKSSSGEGKVQEDSAHRSVNEGEGKSSTNEADPGSQPGAAASGGGSGGGTGGGVDLAPQMLRELQETNAALQDVRELLRQQVKEITFLKNTVMECDACGGPLDRNLPPLAPLGPTGGWSHPQFEK
# Tests used:
# Test in all cases: glycan array binding signal (z-score within array); higher = stronger binding
# Conditions in all cases: glycan notation: IUPAC condensed, linker removed
# [1] = biological target: Fuc(a1-2)Gal(b1-3)GlcNAc(b1-3)GalNAc
# How it was run: (§1)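 Glycan array binding is given as a within-array Z-score, which can be read as non-binding when negative. The arrays, 3228 of them, came from the Consortium for Functional Glycomics database and were retained only where the protein sequence was available. Z-scores were averaged across arrays of the same protein sequence at different concentrations or buffers and across linkers.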
# [2] = biological target: Fuc(a1-2)Gal(b1-4)Glc
# How it was run: as §1
# [3] = biological target: Fuc(a1-2)Gal(b1-4)GlcNAc(b1-2)[Fuc(a1-2)Gal(b1-4)GlcNAc(b1-4)]Man(a1-3)[Fuc(a1-2)Gal(b1-4)GlcNAc(b1-2)Man(a1-6)]Man(b1-4)GlcNAc(b1-4)GlcNAc
# How it was run: as §1
# [4] = biological target: Fuc(a1-2)Gal(b1-4)GlcNAc(b1-3)GalNAc
# How it was run: as §1
# [5] = biological target: Fuc(a1-2)Gal(b1-4)GlcNAc(b1-3)[Fuc(a1-3)[Gal(b1-4)]GlcNAc(b1-6)]Gal(b1-4)Glc
# How it was run: as §1
# [6] = biological target: Fuc(a1-2)Gal(b1-4)[Fuc(a1-3)]GlcNAc(b1-2)[Fuc(a1-2)Gal(b1-4)[Fuc(a1-3)]GlcNAc(b1-4)]Man(a1-3)[Fuc(a1-2)Gal(b1-4)[Fuc(a1-3)]GlcNAc(b1-2)Man(a1-6)]Man(b1-4)GlcNAc(b1-4)GlcNAc
# How it was run: as §1
# [7] = biological target: Fuc(a1-2)[Gal(a1-3)]Gal(b1-4)GlcNAc(b1-2)Man(a1-3)[Fuc(a1-2)[Gal(a1-3)]Gal(b1-4)GlcNAc(b1-2)Man(a1-6)]Man(b1-4)GlcNAc(b1-4)GlcNAc
# How it was run: as §1
# [8] = biological target: Fuc(a1-2)[GalNAc(a1-3)]Gal(b1-3)GlcNAc
# How it was run: as §1
# [9] = biological target: Fuc(a1-2)[GalNAc(a1-3)]Gal(b1-3)GlcNAc(b1-6)GalNAc
# How it was run: as §1
# [10] = biological target: Fuc(a1-2)[GalNAc(a1-3)]Gal(b1-4)GlcNAc(b1-2)Man(a1-3)[Fuc(a1-2)[GalNAc(a1-3)]Gal(b1-4)GlcNAc(b1-2)Man(a1-6)]Man(b1-4)GlcNAc(b1-4)GlcNAc
# How it was run: as §1
# [11] = biological target: Fuc(a1-2)[GalNAc(a1-3)]Gal(b1-4)GlcNAc(b1-6)GalNAc
# How it was run: as §1
# [12] = biological target: Fuc(a1-3)[Gal(b1-4)]GlcNAc(b1-3)GalNAc
# How it was run: as §1
# [13] = biological target: Fuc(a1-4)GlcNAc
# How it was run: as §1
# [14] = biological target: Gal(a1-3)Gal(b1-4)GlcNAc
# How it was run: as §1
# [15] = biological target: Gal(b1-2)Gal
# How it was run: as §1
# [16] = biological target: Gal(b1-3)Gal
# How it was run: as §1
# [17] = biological target: Gal(b1-3)GalNAc(b1-4)Gal(b1-4)Glc
# How it was run: as §1
# [18] = biological target: Gal(b1-3)GlcNAc(a1-6)Gal(b1-4)GlcNAc
# How it was run: as §1
# [19] = biological target: Gal(b1-3)GlcNAc(b1-3)Gal(b1-3)GlcNAc
# How it was run: as §1
# [20] = biological target: Gal(b1-3)GlcNAc(b1-3)Gal(b1-4)[Fuc(a1-3)]GlcNAc(b1-6)[Gal(b1-3)GlcNAc(b1-3)]Gal(b1-4)Glc
# How it was run: as §1
# [21] = biological target: Gal(b1-3)[Fuc(a1-4)]GlcNAc(b1-6)GalNAc
# How it was run: as §1
# [22] = biological target: Gal(b1-4)GlcNAc(b1-3)Gal(b1-4)GlcNAc(b1-2)[Gal(b1-4)GlcNAc(b1-3)Gal(b1-4)GlcNAc(b1-6)]Man(a1-6)[Gal(b1-4)GlcNAc(b1-3)Gal(b1-4)GlcNAc(b1-2)Man(a1-3)]Man(b1-4)GlcNAc(b1-4)GlcNAc
# How it was run: as §1
# [23] = biological target: Gal(b1-4)GlcNAc(b1-3)Gal(b1-4)GlcNAc(b1-3)Gal(b1-4)GlcNAc(b1-2)Man(a1-3)[Gal(b1-4)GlcNAc(b1-3)Gal(b1-4)GlcNAc(b1-3)Gal(b1-4)GlcNAc(b1-2)Man(a1-6)]Man(b1-4)GlcNAc(b1-4)GlcNAc
# How it was run: as §1
# [24] = biological target: Gal(b1-4)GlcNAc(b1-3)Gal(b1-4)GlcNAc(b1-3)Gal(b1-4)GlcNAc(b1-3)Gal(b1-4)GlcNAc(b1-3)Gal(b1-4)GlcNAc(b1-2)Man(a1-3)[Gal(b1-4)GlcNAc(b1-3)Gal(b1-4)GlcNAc(b1-3)Gal(b1-4)GlcNAc(b1-3)Gal(b1-4)GlcNAc(b1-3)Gal(b1-4)GlcNAc(b1-2)Man(a1-6)]Man(b1-4)GlcNAc(b1-4)GlcNAc
# How it was run: as §1
# [25] = biological target: Gal(b1-4)GlcNAc(b1-3)Gal(b1-4)GlcNAc(b1-3)Gal(b1-4)GlcNAc(b1-3)Gal(b1-4)GlcNAc(b1-3)Gal(b1-4)GlcNAc(b1-2)[Gal(b1-4)GlcNAc(b1-3)Gal(b1-4)GlcNAc(b1-3)Gal(b1-4)GlcNAc(b1-3)Gal(b1-4)GlcNAc(b1-3)Gal(b1-4)GlcNAc(b1-6)]Man(a1-6)[Gal(b1-4)GlcNAc(b1-3)Gal(b1-4)GlcNAc(b1-3)Gal(b1-4)GlcNAc(b1-3)Gal(b1-4)GlcNAc(b1-3)Gal(b1-4)GlcNAc(b1-2)Man(a1-3)]Man(b1-4)GlcNAc(b1-4)[Fuc(a1-6)]GlcNAc
# How it was run: as §1
# [26] = biological target: Gal3S(b1-4)[Fuc(a1-3)]GlcNAc
# How it was run: as §1
# [27] = biological target: Gal3S6S(b1-4)GlcNAc6S
# How it was run: as §1
# [28] = biological target: GalNAc(a1-3)Gal
# How it was run: as §1
# [29] = biological target: GalNAc(b1-4)Gal(b1-4)Glc
# How it was run: as §1
# [30] = biological target: GalNAc(b1-4)GlcNAc
# How it was run: as §1
binder,measurement,setting,value
B1,glycan array binding signal (z-score),[1],0.928
same,glycan array binding signal (z-score),[2],-0.028
same,glycan array binding signal (z-score),[3],-0.391
same,glycan array binding signal (z-score),[4],1.14
same,glycan array binding signal (z-score),[5],-0.305
same,glycan array binding signal (z-score),[6],0.541
same,glycan array binding signal (z-score),[7],0.37
same,glycan array binding signal (z-score),[8],0.388
same,glycan array binding signal (z-score),[9],-0.403
same,glycan array binding signal (z-score),[10],0.106
same,glycan array binding signal (z-score),[11],-0.264
same,glycan array binding signal (z-score),[12],0.185
same,glycan array binding signal (z-score),[13],-0.191
same,glycan array binding signal (z-score),[14],-0.331
same,glycan array binding signal (z-score),[15],-0.181
same,glycan array binding signal (z-score),[16],0.074
same,glycan array binding signal (z-score),[17],0.593
same,glycan array binding signal (z-score),[18],-0.036
same,glycan array binding signal (z-score),[19],-0.37
same,glycan array binding signal (z-score),[20],-0.308
same,glycan array binding signal (z-score),[21],-0.142
same,glycan array binding signal (z-score),[22],0.897
same,glycan array binding signal (z-score),[23],0.866
same,glycan array binding signal (z-score),[24],1.25
same,glycan array binding signal (z-score),[25],0.939
same,glycan array binding signal (z-score),[26],-0.081
same,glycan array binding signal (z-score),[27],-0.041
same,glycan array binding signal (z-score),[28],-0.429
same,glycan array binding signal (z-score),[29],-0.243
same,glycan array binding signal (z-score),[30],-0.002
